# Measurements taken from PubChem BioAssay (NCATS).
# Where “and” joins values, the source holds several entries; their conditions need not be identical. Equal values may be shown once. Inconclusive results are not listed. Entries that show only a call come without a potency. Calls of active or inactive are those of the source. Unless noted, the call rests on the fitted dose curve.
# Experiment: S16 Schwann cell PMP22 intronic element beta-lactamase assay (AID 624044); further: nearly all actives have a fitted effect of over 15% in size
# Details: S16 rat Schwann cells, PMP22 element beta-lactamase FRET, 24 h; series mostly up to 38.3 µM
# Summary of the method: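 Beta-lactamase reporter under a PMP22 intronic regulatory element in stable S16 rat Schwann cells; 24 h compound exposure. 460 nm blue signal normalized between DMSO (0%) and potassium clavulanate, with 535 nm FRET tracking viability; curves classed by r2 and response.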
row,SMILES,outcome
1,CCN1CC(CCN2CCOCC2)C(c2ccccc2)(c2ccccc2)C1=O (centres undefined),inactive
2,CC(=O)Oc1cccc(O)c1,inactive
3,Nc1ccc(C(=O)Oc2ccccc2)c(O)c1,inactive
4,CC(C)c1cc2c(cc1S(=O)(=O)O)[C@@]1(C)CCC[C@@](C)(C(=O)O)[C@@H]1CC2,inactive
5,CCS(=O)(=O)CCn1c([N+](=O)[O-])cnc1C,inactive
6,O=S1(=O)OC(c2ccc(O)cc2)(c2ccc(O)cc2)c2ccccc21,inactive
7,CCCNC(C)(C)COC(=O)c1ccccc1,inactive
8,O=C(CN1CCNCC1)NC1CCCCC1,inactive
9,COc1ccc(NS(=O)(=O)c2ccc(N)cc2)nn1,inactive
10,NC(N)=NCCN1CCCCCCC1,inactive

# Experiment: qHTS assay for small molecule agonists of the antioxidant response element (ARE) signaling pathway (AID 651741; active means well fitted activation curve with a large enough effect in the signal ratio; the % refers to the signal ratio; further: potency means the concentration at half of the fitted maximal effect)
# Details: HepG2 ARE-bla reporter, beta-lactamase FRET ratio, 16 h; series mostly up to 96 µM
# Summary of the method: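 Agonist activity is measured as ARE-driven beta-lactamase expression in a stable HepG2 reporter line, using 16 h compound treatment at 37 C and a FRET substrate fluorescence readout after 2 h.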
row,SMILES,Potency
1,CC(C)=CCC/C(C)=C/CO,inactive
2,Nc1ccc(S(=O)(=O)c2ccc(N)cc2)cc1,inactive
3,O=C1C(c2[nH]c3ccccc3c2O)=Nc2ccccc21,47.3 µM (active)

# Experiment: qHTS assay for small molecule activators of the p53 signaling pathway (AID 651743; active means well fitted activation curve with a large enough effect in the signal ratio, not every such curve was filed as active; the % refers to the signal ratio)
# Details: HCT-116 p53RE-bla, beta-lactamase FRET ratio, 16 h; stronger effect = higher value
# Summary of the method: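 A beta-lactamase reporter under p53 response element control, stably carried by HCT-116 cells, reported pathway activation. Test compounds were applied for 16 hours at 37 C, and fluorescence was measured 2 hours after adding the B/G FRET substrate.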
row,SMILES,activation
1,CC(C)=CCC/C(C)=C/CO,-2.29% (inactive)
2,Nc1ccc(S(=O)(=O)c2ccc(N)cc2)cc1,-4.8% (inactive) and 0.655% (inactive)
3,O=C1C(c2[nH]c3ccccc3c2O)=Nc2ccccc21,-4.39% (inactive)

# Experiment: qHTS assay for small molecule activators of the nuclear factor-kappa B (NF-kB) signaling pathway (AID 651749; active means well fitted activation curve with a large enough effect in the signal ratio; the % refers to the signal ratio)
# Details: NF-kB-bla ME-180 cells, beta-lactamase FRET ratio, 16 h; stronger effect = higher value
# Summary of the method: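 FRET-based beta-lactamase detection in ME-180 cells reports NF-kB response-element-driven transcription following overnight (16 hr) compound treatment.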
row,SMILES,activation
1,CC(C)=CCC/C(C)=C/CO,-0.602% (inactive)
2,Nc1ccc(S(=O)(=O)c2ccc(N)cc2)cc1,2.3% (inactive) and -6.03% (inactive)
3,O=C1C(c2[nH]c3ccccc3c2O)=Nc2ccccc21,-0.0626% (inactive)
